Compound activity deposited in PubChem BioAssay by National Center for Advancing Translational Sciences (NCATS).
An excerpt weighted towards active compounds, which were near 5.5% of everything screened.
RORgamma inh – qHTS for inhibitors of ROR gamma transcriptional activity. Drosophila S2 Gal4-RORgamma UAS-luciferase reporter, 20 h. actives 5.4% (n = 310,000). Potency, µM (top dose mostly 53.6 µM), most hits filed as inhibitors. Nuclear receptor ROR-gamma (Mus musculus), P51450; also: nearly all actives have a fitted effect of over 60% in size
Target sequence (P51450 whole entry, looked up, the tested form may be a part): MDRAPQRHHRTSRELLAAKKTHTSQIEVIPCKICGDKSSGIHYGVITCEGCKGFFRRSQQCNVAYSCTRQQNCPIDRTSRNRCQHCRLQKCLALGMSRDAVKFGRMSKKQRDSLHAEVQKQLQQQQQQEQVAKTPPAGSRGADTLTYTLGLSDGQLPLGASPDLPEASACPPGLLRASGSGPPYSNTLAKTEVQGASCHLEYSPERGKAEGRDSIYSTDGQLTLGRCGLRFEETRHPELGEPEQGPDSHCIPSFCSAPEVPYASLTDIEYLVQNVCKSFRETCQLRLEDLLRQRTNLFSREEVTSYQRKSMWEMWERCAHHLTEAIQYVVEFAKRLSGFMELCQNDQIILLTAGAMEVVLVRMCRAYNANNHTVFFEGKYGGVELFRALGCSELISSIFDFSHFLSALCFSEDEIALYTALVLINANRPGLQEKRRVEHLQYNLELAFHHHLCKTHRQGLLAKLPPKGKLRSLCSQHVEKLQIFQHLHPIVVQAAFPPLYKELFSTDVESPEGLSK
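A Gal4/UAS one-hybrid system in insect cells: metallothionein-promoter Gal4–ROR gamma fusion plus Photinus luciferase reporter. Copper sulfate 700 uM final, 20 hr ambient incubation, luminescent detection after 10 min with reagent.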
VP16 counter – VP16 counterscreen qHTS for inhibitors of ROR gamma transcriptional activity | Drosophila S2 Gal4-VP16 UAS-luciferase, luminescence, 20 h | Potency, µM (doses to about 53.6 µM), most hits filed as inhibitors | actives 3.5% (n = 310,000) | AID 2546, 2010;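 also: Gal4-VP16 expression switched on by copper sulfate through the metallothionein promoter; nearly all actives have a fitted effect of over 50% in size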
Mito fusion yeast – qHTS Assay for Small Molecule Inhibitors of Mitochondrial Division or Activators of Mitochondrial Fusion; Potency, µM (titrated, usually from 46.1 µM), most hits filed as activators; actives 0.23% (n = 320,000); S. cerevisiae fusion-defective mutant growth rescue, CellTiterGlo 48 h; also: nearly all actives have a fitted effect of over 45% in size
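Luminescent cell viability in 1536-well qHTS format served as the measure of rescued growth in ts fusion-mutant S. cerevisiae cultured on non-fermentable YPEG for 48 hours at 37C.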
uPA generation – qHTS for Inhibitors of Cell Surface uPA Generation; Potency, µM (doses to about 38.3 µM), usual class: inhibitors; cell surface uPA generation assay, qHTS; AID 540303, 2011; actives 0.31% (n = 330,000); active = well fitted inhibition curve with a large enough effect; inconclusive = small, poorly fitted or top-dose-only effect; inactive = no such curve, though single readings can be large or run the other way; tested in mouse RAW 264.7 cells; also: nearly all actives have a fitted effect of over 55% in size
Chronic BCR inh – qHTS Assay to Find Inhibitors of Chronic Active B-Cell Receptor Signaling; ABC-DLBCL IkBa-CBG/CBR reporter, luminescence ratio, 4 h; Potency, µM (series often up to 46.1 µM), hits mostly inhibitors; actives 0.05% (n = 340,000); active = well fitted inhibition curve with a large enough effect in the signal ratio, with a control signal flat, not every such curve was filed as active; inconclusive = small, poorly fitted or top-dose-only effect, or effect the other way, or a change in a side signal; the % refers to the signal ratio
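TMD8 human ABC-DLBCL cells with doxycycline-inducible IκBα–green luciferase fusion and unfused red luciferase, in 0.5% FBS medium; compounds up to 46 uM, 4 h at 37C. Green/red luminescence ratio, filter-overlap corrected, fitted to concentration-response curves.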
a7 integrin act – qHTS for Activators of Integrin-Mediated Alleviation for Muscular Dystrophy; alpha7betagal myoblasts, beta-gal FDG fluorescence, 48 h; Potency, µM (series often up to 38.3 µM), hits mostly activators; actives 0.064% (n = 350,000); AID 624291, 2012; also: nearly all actives have a fitted effect of over 60% in size
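alpha7betagal+/- myoblasts (passage 13, 250/well) treated 48 h at 37C with compounds at 1:260 dilution of DMSO stock. Lysed, then beta-galactosidase activity read as FDG fluorescence (ex 480/em 540) after 30 min, with pre-read for autofluorescence.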
Each line names hits and unclear results; the compound was inactive in the other large screens. Unless noted, calls follow the shape of the dose curve; as a rule, active = well fitted curve in the direction sought with a large enough effect; inconclusive = small, poorly fitted or top-dose-only effect, or another doubt; inactive = no such curve, though single readings can be large; an effect the other way counts as inactive or inconclusive.

CC(C)(C)OC(=O)CNC(=O)c1[nH]cnc1C(=O)N[C@@H](Cc1ccccc1)C(=O)OC(C)(C)C	RORgamma inh inconclusive, VP16 counter 13µM
O=C(NC(=S)N1CCOCC1)c1ccccc1Cl	RORgamma inh 2.82µM, VP16 counter inconclusive, Chronic BCR inh inconclusive
COc1cccc(-c2cc(C(=O)N3CCOCC3)no2)c1	RORgamma inh inconclusive, VP16 counter inconclusive, Chronic BCR inh inconclusive
C[C@@H]1C[C@](C)(C(=O)c2ccc3c(c2)OCO3)C=C1c1ccc2c(c1)OCO2	none (no result: Mito fusion yeast, uPA generation, Chronic BCR inh, a7 integrin act)
CCNc1ncc2nc(CCc3ccccc3)c(=O)n(-c3ccccc3)c2n1	none (no result: Mito fusion yeast, uPA generation, Chronic BCR inh, a7 integrin act)
CCCOc1ccc(C(=O)c2nc3c(n2O)CCCCC3)cc1	VP16 counter 20µM
NC(=O)N/N=C/c1ccc2cccc(OCc3ccccc3)c2n1	Chronic BCR inh inconclusive
O=C(NC(=S)Nc1cccc(NC(=S)NC(=O)c2ccccc2)c1)c1ccccc1	none (no result: RORgamma inh, VP16 counter, Mito fusion yeast, Chronic BCR inh)
CC(=O)N[C@H]1CSSC[C@@H](C(=O)N2CCC[C@H]2C(=O)N2CCC[C@H]2C(=O)N[C@@H](CCCCN)C(=O)N[C@@H](CC(=O)O)C(N)=O)NC(=O)CNC(=O)[C@H](Cc2c[nH]c3ccccc23)NC(=O)[C@H](CCCNC(=N)N)NC(=O)[C@@H](Cc2ccc3ccccc3c2)NC(=O)[C@H](Cc2cnc[nH]2)NC(=O)[C@H](CCC(=O)O)NC1=O	none (no result: Mito fusion yeast, uPA generation, Chronic BCR inh, a7 integrin act)
Oc1c(C=C2N=c3ccccc3=N2)sc(=S)n1-c1ccc2ccccc2c1	VP16 counter inconclusive, Chronic BCR inh inconclusive
COc1ccc(NC(=O)Cn2c(=O)cnc3ccccc32)cc1S(=O)(=O)N1CCCCC1	none (no result: RORgamma inh, VP16 counter)
COc1c(O)c(O)cc2c1oc1c3cc(C)ccc3oc(=O)c21	RORgamma inh inconclusive (no result: Mito fusion yeast, uPA generation, Chronic BCR inh, a7 integrin act)
CC(C)Cc1ccc(/C=C/C(=O)NC2CC2)cc1	RORgamma inh inconclusive, VP16 counter 16µM, Mito fusion yeast inconclusive, Chronic BCR inh inconclusive
C[C@]12c3[nH]c4ccccc4c3CCN1C(=O)C(CC(=O)NCc1ccco1)C[C@@H]2C(=O)N1CCCCC1 (some centres undefined)	uPA generation 6.31µM (no result: RORgamma inh, VP16 counter, Mito fusion yeast)
CNS(=O)(=O)c1cccc(C(=O)OCC(=O)/C=C2/N(C)c3ccccc3C2(C)C)c1	RORgamma inh inconclusive, VP16 counter 0.398µM
Cc1ccc(-n2cc(CN3CCNC(=O)CC3)c(-c3cccc(C)c3)n2)cc1	Chronic BCR inh inconclusive
N#Cc1c(-c2cccs2)cc(-c2ccccn2)nc1N	RORgamma inh inconclusive, VP16 counter 7.94µM
COC(=O)c1ccccc1NC(=S)NC(=O)c1ccccc1	RORgamma inh 1µM, VP16 counter inconclusive
C[C@@]1(C(NC(=O)c2ccc(-c3ccccc3)cc2)c2ccc(Cl)cc2)C[C@H]1C1CCCCC1 (some centres undefined)	none (no result: Mito fusion yeast, uPA generation, Chronic BCR inh, a7 integrin act)
Cc1ccc2c(Cl)cc(Cl)c(OCC(=O)N3CCOCC3)c2n1	none (no result: RORgamma inh, VP16 counter)
O=C(N/N=C/c1ccc(OC(=O)c2ccccc2)c([N+](=O)[O-])c1)c1ccc(O)cc1	RORgamma inh 8.91µM, VP16 counter inconclusive, Chronic BCR inh inconclusive
CC(=O)n1cc(/C=N/NC(N)=S)c2ccccc21	RORgamma inh 4.47µM, VP16 counter inconclusive
COc1ccc(/C(N)=N/OC(=O)c2cccc([N+](=O)[O-])c2C)cc1	none
Cc1[nH]c(=S)c(C#N)c(C)c1Cc1ccc(Cl)cc1Cl	RORgamma inh 3.16µM, VP16 counter 20µM
CCn1ccnc1CNCc1cn(-c2cc(C)ccc2C)nc1-c1ccccc1	RORgamma inh 14.1µM
O=C(O)CNC(=O)c1ccc(OC(F)F)cc1	none
Cc1cccc(NC(=S)NNC(=O)c2cccc([N+](=O)[O-])c2)c1	none
Cc1ccccc1NC(=S)N1CCN(Cc2ccc3c(c2)OCO3)CC1	RORgamma inh inconclusive, VP16 counter inconclusive
Cc1[nH]n(-c2ccccc2)c(=O)c1-c1cccc(Cl)c1	none
CC(C)(C)C(=O)C1=C(O)C(=O)N(Cc2ccccc2)C1c1ccccc1Cl (centres undefined)	uPA generation 10µM, a7 integrin act inconclusive
O=C(N/N=C/c1ccc([N+](=O)[O-])cc1)c1cccnc1	RORgamma inh inconclusive
COc1ccccc1Nc1nc(NCCCN(C)C)nc(N)c1[N+](=O)[O-]	RORgamma inh inconclusive, VP16 counter 16µM, Chronic BCR inh inconclusive
O=C(/C=C/c1cccc([N+](=O)[O-])c1)c1ccccc1	none (no result: Mito fusion yeast, uPA generation, Chronic BCR inh, a7 integrin act)
COc1ccc(-c2csc(N3C(=O)CNC3=S)n2)cc1	RORgamma inh inconclusive, VP16 counter inconclusive, Mito fusion yeast inconclusive, Chronic BCR inh inconclusive
Cc1ccc(NC(=O)Cn2c(O)c(N=NC(N)=S)c3ccccc32)cc1	RORgamma inh inconclusive, VP16 counter inconclusive, Chronic BCR inh inconclusive
COc1ccccc1-c1cc(C(=O)N/N=C/c2cccs2)c2ccccc2n1	RORgamma inh 4.5µM, VP16 counter 5.6µM
CCN(CC(=O)NC(C)C)Cc1nc2c(Br)cc(Br)cc2c(=O)[nH]1	RORgamma inh 2.2µM, VP16 counter 7.1µM, Chronic BCR inh inconclusive
O=C1c2ccccc2-c2onc3ccc(N4CCCC4)c1c23	RORgamma inh inconclusive, uPA generation inconclusive, Chronic BCR inh inconclusive
Cc1cccc(C(c2sc3nc(-c4ccco4)nn3c2O)N2CCN(c3ccccc3F)CC2)c1 (centres undefined)	none (no result: RORgamma inh, VP16 counter, Mito fusion yeast, uPA generation, a7 integrin act)
COCCn1c(=O)c(-c2ccc(Cl)cc2)nc2cnc(N3CCNCC3)nc21	none (no result: Mito fusion yeast, uPA generation, Chronic BCR inh, a7 integrin act)
CC(=O)N[C@@H](CC(C)C)C(=O)N[C@@H](CCCNC(=N)N)C(=O)N[C@@H](Cc1cnc[nH]1)C(=O)N[C@@H](Cc1ccc(O)cc1)C(=O)N[C@@H](CC(C)C)C(=O)N[C@@H](CC(N)=O)C(=O)N[C@@H](CC(C)C)C(=O)N[C@@H](CC(C)C)C(=O)N[C@H](C(=O)N[C@@H](CCCNC(=N)N)C(=O)N[C@@H](CCC(N)=O)C(=O)N[C@@H](CCCNC(=N)N)C(=O)N[C@@H](Cc1ccc(O)cc1)C(N)=O)[C@@H](C)O	none (no result: Mito fusion yeast, uPA generation, Chronic BCR inh, a7 integrin act)
O=C(NC(=S)Nc1ccccc1[N+](=O)[O-])c1ccco1	RORgamma inh 7.9µM, VP16 counter inconclusive
COCCC(=O)N1CCC(Oc2ccc(C(=O)N(C)CCCC3CCCC3)cc2)CC1	RORgamma inh inconclusive, a7 integrin act inconclusive
c1cncc(-c2nnc(SCc3nc4ccccc4[nH]3)o2)c1	RORgamma inh inconclusive
CC(=O)NCc1ccc(C(=O)CCl)s1	RORgamma inh 11.2µM, VP16 counter 7.08µM
O=c1c2ccccc2cnn1-c1nc2ccccc2[nH]1	RORgamma inh 0.45µM, VP16 counter 1.1µM, uPA generation inconclusive, Chronic BCR inh inconclusive
COc1cc(OC)cc(-c2nnc(SCc3cccc(C(=O)O)c3)o2)c1	RORgamma inh inconclusive, VP16 counter 7.08µM, Chronic BCR inh inconclusive
